Measured values: the supplement of paper PMC11732987, “Enantioselective OTUD7B fragment discovery through chemoproteomics screening and high-throughput optimisation” (Communications Chemistry, 2025)

Experiments:
Test in all cases: log2 ratio of Biotin-Ahx-Ub-VS probe labelling (fragment/DMSO); higher = less target engagement (more negative = stronger competition), active = hit call of the paper (q ≤ 0.05, log2 ratio ≤ -1)
Details in all cases: compound concentration: 200 uM; treatment time: 3 h
[1] = biological target: T1, USP19 (UniProt O94966)
T1 sequence (whole entry): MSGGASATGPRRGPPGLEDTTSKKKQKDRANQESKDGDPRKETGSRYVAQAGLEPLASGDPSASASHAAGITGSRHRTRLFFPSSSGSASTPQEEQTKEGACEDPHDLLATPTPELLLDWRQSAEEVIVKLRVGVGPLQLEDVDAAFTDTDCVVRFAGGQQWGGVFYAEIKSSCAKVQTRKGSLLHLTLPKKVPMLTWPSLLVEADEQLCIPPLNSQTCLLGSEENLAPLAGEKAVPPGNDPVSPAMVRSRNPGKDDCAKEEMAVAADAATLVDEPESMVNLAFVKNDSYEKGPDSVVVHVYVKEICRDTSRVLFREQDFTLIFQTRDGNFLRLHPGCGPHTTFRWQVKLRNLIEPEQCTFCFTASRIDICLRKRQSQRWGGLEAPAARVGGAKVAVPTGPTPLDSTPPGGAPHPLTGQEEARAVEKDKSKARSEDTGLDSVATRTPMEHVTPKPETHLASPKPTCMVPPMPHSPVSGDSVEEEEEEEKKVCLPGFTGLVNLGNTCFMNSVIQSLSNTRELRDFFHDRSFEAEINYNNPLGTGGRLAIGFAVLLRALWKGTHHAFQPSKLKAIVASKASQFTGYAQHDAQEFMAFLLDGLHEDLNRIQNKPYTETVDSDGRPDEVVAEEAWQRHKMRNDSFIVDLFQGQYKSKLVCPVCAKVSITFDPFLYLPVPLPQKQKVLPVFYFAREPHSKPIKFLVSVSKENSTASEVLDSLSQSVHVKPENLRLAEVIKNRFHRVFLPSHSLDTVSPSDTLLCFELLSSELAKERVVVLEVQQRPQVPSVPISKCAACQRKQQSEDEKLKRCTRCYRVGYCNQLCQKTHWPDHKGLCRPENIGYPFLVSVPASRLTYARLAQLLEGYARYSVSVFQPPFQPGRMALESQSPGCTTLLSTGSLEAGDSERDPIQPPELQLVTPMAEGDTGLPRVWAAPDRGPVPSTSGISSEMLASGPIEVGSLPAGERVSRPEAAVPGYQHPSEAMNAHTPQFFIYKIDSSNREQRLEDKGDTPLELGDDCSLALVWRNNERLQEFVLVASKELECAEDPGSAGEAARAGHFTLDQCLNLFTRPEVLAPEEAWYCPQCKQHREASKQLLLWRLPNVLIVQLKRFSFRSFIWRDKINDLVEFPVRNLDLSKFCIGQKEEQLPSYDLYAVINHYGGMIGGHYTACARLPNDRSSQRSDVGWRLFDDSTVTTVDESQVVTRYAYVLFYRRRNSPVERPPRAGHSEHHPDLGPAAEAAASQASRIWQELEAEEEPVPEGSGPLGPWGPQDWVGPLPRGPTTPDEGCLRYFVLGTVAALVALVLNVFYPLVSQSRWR
Outline: (§1)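 Global-median-normalised Spectronaut label-free quantities were compared by unpaired t-test, and values are average log2 ratios of fragment over vehicle. Only proteins with ≥2 unique peptides were used. HEK293T lysate (495 µg per sample) was treated in triplicate with fragment at 200 µM or vehicle for 3 h and then with Biotin-Ahx-Ub-VS at 0.5 µM final for 1 h. Labelled DUBs were then NeutrAvidin-enriched, digested with LysC and trypsin, and run by diaPASEF LC-MS/MS.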

[2] = biological target: USP24 (UniProt Q9UPU5)
Sequence of USP24 (Q9UPU5 whole entry): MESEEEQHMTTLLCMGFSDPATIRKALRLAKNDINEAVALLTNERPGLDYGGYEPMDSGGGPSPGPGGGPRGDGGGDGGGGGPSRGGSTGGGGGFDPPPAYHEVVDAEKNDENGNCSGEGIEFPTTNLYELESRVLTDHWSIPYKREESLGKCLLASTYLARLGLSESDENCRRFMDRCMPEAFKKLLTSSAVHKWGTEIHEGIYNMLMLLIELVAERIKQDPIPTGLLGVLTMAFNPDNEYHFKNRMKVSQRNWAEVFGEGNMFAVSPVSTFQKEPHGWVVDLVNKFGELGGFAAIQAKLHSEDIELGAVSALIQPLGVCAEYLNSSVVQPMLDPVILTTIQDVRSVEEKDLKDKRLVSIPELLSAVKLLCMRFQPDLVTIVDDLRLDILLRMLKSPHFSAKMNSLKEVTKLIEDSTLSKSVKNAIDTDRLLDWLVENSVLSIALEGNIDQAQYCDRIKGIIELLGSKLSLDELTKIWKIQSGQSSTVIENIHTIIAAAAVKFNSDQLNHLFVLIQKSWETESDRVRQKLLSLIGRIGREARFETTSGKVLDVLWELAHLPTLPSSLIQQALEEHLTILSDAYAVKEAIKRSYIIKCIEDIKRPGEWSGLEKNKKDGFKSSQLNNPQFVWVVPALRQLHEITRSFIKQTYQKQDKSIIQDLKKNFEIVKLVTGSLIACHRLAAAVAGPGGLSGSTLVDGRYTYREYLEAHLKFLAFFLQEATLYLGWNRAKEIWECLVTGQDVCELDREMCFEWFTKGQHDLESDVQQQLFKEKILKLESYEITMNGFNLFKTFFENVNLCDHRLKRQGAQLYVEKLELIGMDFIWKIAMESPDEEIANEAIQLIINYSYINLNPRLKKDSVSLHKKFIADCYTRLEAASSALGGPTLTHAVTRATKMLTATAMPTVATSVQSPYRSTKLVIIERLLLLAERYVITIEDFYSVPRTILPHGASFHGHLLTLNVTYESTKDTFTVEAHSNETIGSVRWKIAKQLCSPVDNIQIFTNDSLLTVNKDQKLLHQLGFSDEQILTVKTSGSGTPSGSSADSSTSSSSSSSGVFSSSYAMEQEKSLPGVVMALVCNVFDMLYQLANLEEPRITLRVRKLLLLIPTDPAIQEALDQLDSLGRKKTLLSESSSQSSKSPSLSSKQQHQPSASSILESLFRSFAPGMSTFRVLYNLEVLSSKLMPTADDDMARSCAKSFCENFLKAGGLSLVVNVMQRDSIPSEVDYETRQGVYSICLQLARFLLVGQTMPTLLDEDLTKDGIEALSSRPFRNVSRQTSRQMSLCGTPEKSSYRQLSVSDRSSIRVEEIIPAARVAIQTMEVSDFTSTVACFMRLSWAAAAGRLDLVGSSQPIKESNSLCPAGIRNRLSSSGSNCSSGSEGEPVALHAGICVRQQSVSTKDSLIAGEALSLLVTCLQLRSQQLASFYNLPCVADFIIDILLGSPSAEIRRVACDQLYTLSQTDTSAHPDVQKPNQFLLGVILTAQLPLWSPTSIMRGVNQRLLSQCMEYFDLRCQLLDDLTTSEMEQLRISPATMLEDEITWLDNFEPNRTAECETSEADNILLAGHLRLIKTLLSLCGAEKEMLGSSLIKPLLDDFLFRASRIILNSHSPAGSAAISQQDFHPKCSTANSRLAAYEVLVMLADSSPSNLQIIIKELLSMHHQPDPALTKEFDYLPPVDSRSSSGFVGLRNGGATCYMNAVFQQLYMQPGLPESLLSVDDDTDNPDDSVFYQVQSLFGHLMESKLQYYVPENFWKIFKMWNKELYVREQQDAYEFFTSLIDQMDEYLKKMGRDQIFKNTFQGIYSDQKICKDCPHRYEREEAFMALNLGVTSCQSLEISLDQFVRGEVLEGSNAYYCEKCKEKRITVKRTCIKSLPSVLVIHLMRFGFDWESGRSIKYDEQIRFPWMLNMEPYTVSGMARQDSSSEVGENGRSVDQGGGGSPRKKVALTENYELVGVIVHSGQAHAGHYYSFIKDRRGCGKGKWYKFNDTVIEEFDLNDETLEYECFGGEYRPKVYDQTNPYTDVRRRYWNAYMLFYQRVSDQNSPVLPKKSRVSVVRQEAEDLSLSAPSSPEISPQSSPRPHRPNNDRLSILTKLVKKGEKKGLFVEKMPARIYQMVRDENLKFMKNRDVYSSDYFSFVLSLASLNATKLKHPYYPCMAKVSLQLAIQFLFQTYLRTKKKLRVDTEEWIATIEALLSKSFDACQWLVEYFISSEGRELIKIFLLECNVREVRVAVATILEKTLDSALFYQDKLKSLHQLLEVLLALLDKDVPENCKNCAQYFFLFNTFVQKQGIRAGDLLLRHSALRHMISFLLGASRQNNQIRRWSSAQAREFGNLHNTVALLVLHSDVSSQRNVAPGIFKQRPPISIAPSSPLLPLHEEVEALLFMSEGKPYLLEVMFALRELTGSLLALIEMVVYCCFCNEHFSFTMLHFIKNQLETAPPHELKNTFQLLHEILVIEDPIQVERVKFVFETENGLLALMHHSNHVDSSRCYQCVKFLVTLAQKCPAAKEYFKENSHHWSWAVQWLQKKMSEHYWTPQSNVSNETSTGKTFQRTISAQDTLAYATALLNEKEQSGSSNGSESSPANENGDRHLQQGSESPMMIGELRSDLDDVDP
Outline: as §1

[3] = biological target: T2, USP25 (UniProt Q9UHP3)
T2 sequence (whole entry): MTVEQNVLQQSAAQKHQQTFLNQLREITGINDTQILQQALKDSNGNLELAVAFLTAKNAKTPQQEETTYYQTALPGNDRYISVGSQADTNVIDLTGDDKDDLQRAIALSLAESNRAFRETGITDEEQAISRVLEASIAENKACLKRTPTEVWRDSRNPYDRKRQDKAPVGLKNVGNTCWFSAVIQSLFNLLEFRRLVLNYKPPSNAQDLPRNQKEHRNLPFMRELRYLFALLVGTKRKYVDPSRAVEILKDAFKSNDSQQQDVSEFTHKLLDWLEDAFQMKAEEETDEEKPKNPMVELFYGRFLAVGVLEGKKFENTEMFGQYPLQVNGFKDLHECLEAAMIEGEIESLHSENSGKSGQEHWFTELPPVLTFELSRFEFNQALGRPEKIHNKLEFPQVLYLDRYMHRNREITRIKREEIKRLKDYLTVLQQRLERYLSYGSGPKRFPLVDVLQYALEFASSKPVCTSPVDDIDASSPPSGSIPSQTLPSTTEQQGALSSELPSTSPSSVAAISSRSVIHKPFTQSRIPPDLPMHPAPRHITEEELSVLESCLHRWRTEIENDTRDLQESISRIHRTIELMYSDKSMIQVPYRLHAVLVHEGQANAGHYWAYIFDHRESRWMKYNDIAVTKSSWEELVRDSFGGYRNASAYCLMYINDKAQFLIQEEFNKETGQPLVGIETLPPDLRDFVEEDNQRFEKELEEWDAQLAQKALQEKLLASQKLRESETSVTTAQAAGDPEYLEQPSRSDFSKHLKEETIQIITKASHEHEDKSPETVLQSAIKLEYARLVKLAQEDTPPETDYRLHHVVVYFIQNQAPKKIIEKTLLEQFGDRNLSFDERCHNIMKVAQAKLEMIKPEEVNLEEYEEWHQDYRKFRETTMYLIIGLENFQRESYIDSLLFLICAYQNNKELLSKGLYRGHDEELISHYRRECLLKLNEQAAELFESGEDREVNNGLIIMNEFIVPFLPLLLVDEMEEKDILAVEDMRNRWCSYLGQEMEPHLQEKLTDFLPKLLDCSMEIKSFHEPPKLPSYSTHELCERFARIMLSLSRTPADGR
Outline: as §1

[4] = biological target: T3, USP28 (UniProt Q96RU2)
T3 sequence (whole entry): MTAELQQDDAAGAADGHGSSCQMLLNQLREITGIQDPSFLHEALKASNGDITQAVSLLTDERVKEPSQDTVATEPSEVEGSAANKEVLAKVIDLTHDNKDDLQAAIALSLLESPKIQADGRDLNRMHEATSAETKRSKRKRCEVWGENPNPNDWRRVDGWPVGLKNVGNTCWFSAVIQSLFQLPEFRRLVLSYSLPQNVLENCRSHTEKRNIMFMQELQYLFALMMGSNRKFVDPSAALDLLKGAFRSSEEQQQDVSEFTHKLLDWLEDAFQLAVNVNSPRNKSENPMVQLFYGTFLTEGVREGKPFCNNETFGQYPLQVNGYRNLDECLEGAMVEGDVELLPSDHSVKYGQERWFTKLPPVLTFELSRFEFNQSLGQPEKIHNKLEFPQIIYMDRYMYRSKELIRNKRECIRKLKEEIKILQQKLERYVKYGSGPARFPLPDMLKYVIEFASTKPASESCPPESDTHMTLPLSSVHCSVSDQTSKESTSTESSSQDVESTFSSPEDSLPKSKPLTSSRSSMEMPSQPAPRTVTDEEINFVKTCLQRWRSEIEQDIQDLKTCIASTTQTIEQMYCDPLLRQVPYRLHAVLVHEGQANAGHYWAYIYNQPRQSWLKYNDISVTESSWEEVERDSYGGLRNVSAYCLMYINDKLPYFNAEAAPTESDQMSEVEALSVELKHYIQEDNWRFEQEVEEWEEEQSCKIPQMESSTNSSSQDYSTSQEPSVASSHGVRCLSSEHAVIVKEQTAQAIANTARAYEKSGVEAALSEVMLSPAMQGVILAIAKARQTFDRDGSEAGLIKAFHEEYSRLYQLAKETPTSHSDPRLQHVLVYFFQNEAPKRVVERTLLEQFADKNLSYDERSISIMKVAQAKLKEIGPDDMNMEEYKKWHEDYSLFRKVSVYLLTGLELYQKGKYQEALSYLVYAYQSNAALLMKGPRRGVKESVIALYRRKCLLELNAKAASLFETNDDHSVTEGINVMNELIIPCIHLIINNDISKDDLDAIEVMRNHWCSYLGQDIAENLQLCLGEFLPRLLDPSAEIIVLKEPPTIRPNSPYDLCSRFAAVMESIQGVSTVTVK
Outline: as §1

Measured: log2 ratio of Biotin-Ahx-Ub-VS probe labelling

C#Cc1cccc(NC(=O)CCl)c1
inactive: [1] -0.38 | [2] -0.837 | [3] -0.804 | [4] -0.906
